B1: Caulobacter ParB omega fusion; a variant is named by its letters at X, in order, B8GW30 (parent)
chain: MESVVVGEPGMSEGRRGLGRGLSALLGEVDAAPAQAPGEQLGGSREAPIEILQRNPDQPRRTFREEDLEDLSNSIREKGVLQPILVRPSPDTAGEYQIVAGERAWRAAQRAGLKTVPIMVRELDDLAVLEIGIIENVQRADLNVLEEALSYKVLMEKFERTQENIAQTIGKSXSHVANXMRLLXLPDEVQSYLVSGELTAXHARAIAAAADPVALAKQIIEGGLSVRETEALARKAPNLSAGKSKGGRPPRVKDTDTQALESDLSSVLGLDVSIDHRGSTGTLTITYATLEQLDDLCNRLTRGI

Over roughly 81,000 sequences, “one-hybrid fitness for binding NBS DNA” has its median near -0.1; the highest 2% begin near 0.36. This is one part of a sample in which the highest values are shown more often than they occur. Some results are limits rather than exact numbers.

This test covers variants of B1. Description: one-hybrid fitness for binding NBS DNA (the Noc-binding site; scaled: cognate 1, non-cognate 0); higher = stronger binding. To be noted: with NBS DNA site. The gist of the method: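 Pre- and post-selection plasmids were Illumina-sequenced, three replicate libraries were pooled, and any variant with under 10 reads was removed. The libraries were Caulobacter ParB with four specificity codons randomised, selected in E. coli USO through a HIS3 reporter whose site is 19 bp from the promoter. Cells grew 48 hours at 37°C on M9 without histidine, with 0.1 mM IPTG and 5 mM 3-AT. Fitness is the log change in variant-to-wild-type read ratio, rescaled against cognate and non-cognate.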
As to HLAI, the “one-hybrid fitness for binding NBS DNA” value is not above 0.2.

As to KRLI, the “one-hybrid fitness for binding NBS DNA” value was not above 0.2.

With TRHK, the “one-hybrid fitness for binding NBS DNA” value is not above 0.2.

Turning to TTRF, the “one-hybrid fitness for binding NBS DNA” value is not above 0.2.

Consider RAYA, for which the “one-hybrid fitness for binding NBS DNA” value is not above 0.2.

Turning to ISTD, the “one-hybrid fitness for binding NBS DNA” value was not above 0.2.

With AALA, the “one-hybrid fitness for binding NBS DNA” value is not above 0.2.

Turning to TDSY, the “one-hybrid fitness for binding NBS DNA” value is not above 0.2.

Take AIFT: the “one-hybrid fitness for binding NBS DNA” value was not above 0.2.

In the case of PYDR, the “one-hybrid fitness for binding NBS DNA” value was not above 0.2.

For VNLC, the “one-hybrid fitness for binding NBS DNA” value is not above 0.2.

Regarding PDQF, the “one-hybrid fitness for binding NBS DNA” value is not above 0.2.

Regarding RKVH, the “one-hybrid fitness for binding NBS DNA” value was 0.211.

Consider RKKN, for which the “one-hybrid fitness for binding NBS DNA” value came out at 0.252.

With RKKH, the “one-hybrid fitness for binding NBS DNA” value was 0.465.

As to LEGG, the “one-hybrid fitness for binding NBS DNA” value is not above 0.2.

Consider TKHA, for which the “one-hybrid fitness for binding NBS DNA” value was not above 0.2.

Turning to QTGD, the “one-hybrid fitness for binding NBS DNA” value was not above 0.2.

As to QTGC, the “one-hybrid fitness for binding NBS DNA” value stood at 0.246.

Turning to QTGP, the “one-hybrid fitness for binding NBS DNA” value was not above 0.2.

For QTGN, the “one-hybrid fitness for binding NBS DNA” value came out at 0.255.

Take QTGS: the “one-hybrid fitness for binding NBS DNA” value was 0.557.

For QTGH, the “one-hybrid fitness for binding NBS DNA” value was found to be 0.424.

Take LWYM: the “one-hybrid fitness for binding NBS DNA” value is not above 0.2.

For the variant PADY, the “one-hybrid fitness for binding NBS DNA” value was not above 0.2.

Turning to CWIG, the “one-hybrid fitness for binding NBS DNA” value was found to be 0.406.

With QSIS, the “one-hybrid fitness for binding NBS DNA” value came out at 0.232.

As to QPYS, the “one-hybrid fitness for binding NBS DNA” value was not above 0.2.

With QCIS, the “one-hybrid fitness for binding NBS DNA” value turned out to be 0.364.

Take CWRG: the “one-hybrid fitness for binding NBS DNA” value is not above 0.2.

QSPS: the “one-hybrid fitness for binding NBS DNA” value is not above 0.2.

Take QCYS: the “one-hybrid fitness for binding NBS DNA” value came to 0.432.

QSYS: the “one-hybrid fitness for binding NBS DNA” value is 0.337.

Take QSRS: the “one-hybrid fitness for binding NBS DNA” value was determined as 0.64.

For CWIS, the “one-hybrid fitness for binding NBS DNA” value was not above 0.2.

For the variant QCPS, the “one-hybrid fitness for binding NBS DNA” value was determined as 0.299.

On to QCDS, for which the “one-hybrid fitness for binding NBS DNA” value was determined as 0.28.

With PLRP, the “one-hybrid fitness for binding NBS DNA” value was not above 0.2.

In the case of SMYN, the “one-hybrid fitness for binding NBS DNA” value was not above 0.2.

With RGCR, the “one-hybrid fitness for binding NBS DNA” value was not above 0.2.

With TCIC, the “one-hybrid fitness for binding NBS DNA” value was not above 0.2.

TTYN: the “one-hybrid fitness for binding NBS DNA” value was not above 0.2.

Turning to TLLD, the “one-hybrid fitness for binding NBS DNA” value was not above 0.2.

Take KIRT: the “one-hybrid fitness for binding NBS DNA” value is not above 0.2.

QPRS: the “one-hybrid fitness for binding NBS DNA” value is not above 0.2.

With QCRS, the “one-hybrid fitness for binding NBS DNA” value was found to be 0.748.

In the case of QCRP, the “one-hybrid fitness for binding NBS DNA” value worked out at 0.352.

As for RATD, the “one-hybrid fitness for binding NBS DNA” value is not above 0.2.

As to RCTS, the “one-hybrid fitness for binding NBS DNA” value came out at 0.516.

Regarding RLTH, the “one-hybrid fitness for binding NBS DNA” value was not above 0.2.

For the variant RTTP, the “one-hybrid fitness for binding NBS DNA” value is not above 0.2.

As to RATH, the “one-hybrid fitness for binding NBS DNA” value was not above 0.2.

Take RLTP: the “one-hybrid fitness for binding NBS DNA” value was not above 0.2.

As to RTTS, the “one-hybrid fitness for binding NBS DNA” value stood at 0.484.

RFTS: the “one-hybrid fitness for binding NBS DNA” value was determined as 0.285.

As to RTTH, the “one-hybrid fitness for binding NBS DNA” value is 0.24.

As to RPTS, the “one-hybrid fitness for binding NBS DNA” value is not above 0.2.

With RLTS, the “one-hybrid fitness for binding NBS DNA” value turned out to be 0.396.

Regarding RATS, the “one-hybrid fitness for binding NBS DNA” value worked out at 0.433.

Turning to YRMT, the “one-hybrid fitness for binding NBS DNA” value is not above 0.2.

For the variant EQDS, the “one-hybrid fitness for binding NBS DNA” value was not above 0.2.

AANY: the “one-hybrid fitness for binding NBS DNA” value is not above 0.2.

With LYKT, the “one-hybrid fitness for binding NBS DNA” value is not above 0.2.

With ECMG, the “one-hybrid fitness for binding NBS DNA” value is not above 0.2.

FKTC: the “one-hybrid fitness for binding NBS DNA” value is not above 0.2.

In the case of RKTD, the “one-hybrid fitness for binding NBS DNA” value was not above 0.2.

In the case of RSTH, the “one-hybrid fitness for binding NBS DNA” value is not above 0.2.

Turning to RITS, the “one-hybrid fitness for binding NBS DNA” value is 0.384.

Take RITH: the “one-hybrid fitness for binding NBS DNA” value is not above 0.2.

As to RITN, the “one-hybrid fitness for binding NBS DNA” value is not above 0.2.

Consider RHTN, for which the “one-hybrid fitness for binding NBS DNA” value was not above 0.2.

Take RSTD: the “one-hybrid fitness for binding NBS DNA” value was not above 0.2.

In the case of RHTP, the “one-hybrid fitness for binding NBS DNA” value was not above 0.2.

RKTS: the “one-hybrid fitness for binding NBS DNA” value worked out at 0.583.

Consider RKTH, for which the “one-hybrid fitness for binding NBS DNA” value was determined as 0.233.

For RSTS, the “one-hybrid fitness for binding NBS DNA” value came to 0.433.

RHTS: the “one-hybrid fitness for binding NBS DNA” value is 0.446.

Take LQLL: the “one-hybrid fitness for binding NBS DNA” value is not above 0.2.

Consider ECRD, for which the “one-hybrid fitness for binding NBS DNA” value was not above 0.2.

Consider QQMC, for which the “one-hybrid fitness for binding NBS DNA” value was not above 0.2.

As to IARN, the “one-hybrid fitness for binding NBS DNA” value was not above 0.2.

Turning to SSHP, the “one-hybrid fitness for binding NBS DNA” value is not above 0.2.

For the variant VQNC, the “one-hybrid fitness for binding NBS DNA” value is not above 0.2.

For the variant RMTS, the “one-hybrid fitness for binding NBS DNA” value came to 0.433.

As for RMTD, the “one-hybrid fitness for binding NBS DNA” value is not above 0.2.

In the case of RMTN, the “one-hybrid fitness for binding NBS DNA” value is not above 0.2.

With YHNT, the “one-hybrid fitness for binding NBS DNA” value is not above 0.2.

On to PFSK, for which the “one-hybrid fitness for binding NBS DNA” value was not above 0.2.

For the variant QKMD, the “one-hybrid fitness for binding NBS DNA” value is not above 0.2.

With QKMH, the “one-hybrid fitness for binding NBS DNA” value is not above 0.2.

Regarding QAMQ, the “one-hybrid fitness for binding NBS DNA” value is not above 0.2.

In the case of QCMS, the “one-hybrid fitness for binding NBS DNA” value was 0.379.

In the case of QRMQ, the “one-hybrid fitness for binding NBS DNA” value was determined as 0.385.

On to QRMK, for which the “one-hybrid fitness for binding NBS DNA” value came out at 0.404.

As to QPMS, the “one-hybrid fitness for binding NBS DNA” value is not above 0.2.

On to QSMS, for which the “one-hybrid fitness for binding NBS DNA” value was 0.302.

In the case of QSMQ, the “one-hybrid fitness for binding NBS DNA” value was not above 0.2.

With QSMK, the “one-hybrid fitness for binding NBS DNA” value was not above 0.2.

With QKMS, the “one-hybrid fitness for binding NBS DNA” value turned out to be 0.414.

Consider QCMK, for which the “one-hybrid fitness for binding NBS DNA” value was not above 0.2.

In the case of GNCM, the “one-hybrid fitness for binding NBS DNA” value was not above 0.2.

As to LRKY, the “one-hybrid fitness for binding NBS DNA” value was not above 0.2.

Consider GYLG, for which the “one-hybrid fitness for binding NBS DNA” value is not above 0.2.

KRMH: the “one-hybrid fitness for binding NBS DNA” value is not above 0.2.

As for FYYR, the “one-hybrid fitness for binding NBS DNA” value was not above 0.2.

On to DHLS, for which the “one-hybrid fitness for binding NBS DNA” value is not above 0.2.

With ANLH, the “one-hybrid fitness for binding NBS DNA” value is not above 0.2.

Turning to SFVC, the “one-hybrid fitness for binding NBS DNA” value was not above 0.2.

Regarding PQMI, the “one-hybrid fitness for binding NBS DNA” value is not above 0.2.

Turning to AHHY, the “one-hybrid fitness for binding NBS DNA” value was not above 0.2.

RHNK: the “one-hybrid fitness for binding NBS DNA” value was not above 0.2.

For the variant QMCI, the “one-hybrid fitness for binding NBS DNA” value is not above 0.2.

Regarding PANW, the “one-hybrid fitness for binding NBS DNA” value was not above 0.2.

For the variant VVKL, the “one-hybrid fitness for binding NBS DNA” value was not above 0.2.

On to QTMH, for which the “one-hybrid fitness for binding NBS DNA” value came to 0.263.

QTMS: the “one-hybrid fitness for binding NBS DNA” value was found to be 0.463.

For QCMY, the “one-hybrid fitness for binding NBS DNA” value was not above 0.2.

Turning to QRMP, the “one-hybrid fitness for binding NBS DNA” value was not above 0.2.

For QRMN, the “one-hybrid fitness for binding NBS DNA” value came out at 0.295.

Consider QRMH, for which the “one-hybrid fitness for binding NBS DNA” value came out at 0.499.

For QRMD, the “one-hybrid fitness for binding NBS DNA” value is 0.26.

As for QRMS, the “one-hybrid fitness for binding NBS DNA” value was determined as 0.623.

In the case of QTMN, the “one-hybrid fitness for binding NBS DNA” value is not above 0.2.

For QPMY, the “one-hybrid fitness for binding NBS DNA” value was not above 0.2.

Regarding QRMY, the “one-hybrid fitness for binding NBS DNA” value came out at 0.463.

In the case of QRML, the “one-hybrid fitness for binding NBS DNA” value worked out at 0.219.

As for YNGT, the “one-hybrid fitness for binding NBS DNA” value is not above 0.2.

Take HRHE: the “one-hybrid fitness for binding NBS DNA” value was not above 0.2.

For VIRT, the “one-hybrid fitness for binding NBS DNA” value is not above 0.2.

For WQEG, the “one-hybrid fitness for binding NBS DNA” value is not above 0.2.

In the case of FKND, the “one-hybrid fitness for binding NBS DNA” value is not above 0.2.

For the variant AVDT, the “one-hybrid fitness for binding NBS DNA” value was not above 0.2.

IGHS: the “one-hybrid fitness for binding NBS DNA” value is not above 0.2.

With QQIS, the “one-hybrid fitness for binding NBS DNA” value is 0.352.

For QQPH, the “one-hybrid fitness for binding NBS DNA” value was not above 0.2.

As for QQIT, the “one-hybrid fitness for binding NBS DNA” value stood at 0.389.

For QQID, the “one-hybrid fitness for binding NBS DNA” value is not above 0.2.

Turning to QQPS, the “one-hybrid fitness for binding NBS DNA” value is 0.26.

QQPT: the “one-hybrid fitness for binding NBS DNA” value was found to be 0.379.

For the variant MQSG, the “one-hybrid fitness for binding NBS DNA” value is not above 0.2.

Turning to VVCV, the “one-hybrid fitness for binding NBS DNA” value was not above 0.2.

Regarding YLMA, the “one-hybrid fitness for binding NBS DNA” value is not above 0.2.

QYTD: the “one-hybrid fitness for binding NBS DNA” value was not above 0.2.

Turning to QYTH, the “one-hybrid fitness for binding NBS DNA” value stood at 0.202.

With QYTR, the “one-hybrid fitness for binding NBS DNA” value worked out at 0.572.

Turning to QYTN, the “one-hybrid fitness for binding NBS DNA” value was not above 0.2.

As for QYTY, the “one-hybrid fitness for binding NBS DNA” value is not above 0.2.

Turning to QYTM, the “one-hybrid fitness for binding NBS DNA” value was not above 0.2.

For QYTS, the “one-hybrid fitness for binding NBS DNA” value is 0.396.

As for QYTP, the “one-hybrid fitness for binding NBS DNA” value is not above 0.2.

Take QYTT: the “one-hybrid fitness for binding NBS DNA” value worked out at 0.401.

AEMG: the “one-hybrid fitness for binding NBS DNA” value is not above 0.2.

For the variant GTMM, the “one-hybrid fitness for binding NBS DNA” value was not above 0.2.

(Values after a collection of fitness landscapes (doi:10.1016/j.celrep.2020.107928).)
